# Reference: PubChem BioAssay (NCI)
# Compounds without any hit were thinned out: in the full panel of roughly 83,000, 20% have a hit.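 Single-dose data. Exposure time 48 hours. Values below 10 considered active.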 Unmarked numbers belong to inactive results. The source made the active and inactive calls.
# Experiments:
# Assay in all cases: NCI-60 one-dose screen, 48 h (100 = growth as untreated, 0 = no growth, -100 = all killed)
# Settings in all cases: 10 µM unless noted
# [1] = tested on: BT-549 breast
# [2] = tested on: MDA-MB-435 melanoma
# [3] = tested on: SW-620 colon
# [4] = tested on: MCF7 breast
# [5] = tested on: HCT-116 colon
# [6] = tested on: HCC-2998 colon
# [7] = tested on: KM12 colon
Compound,growth [1],growth [2],growth [3],growth [4],growth [5],growth [6],growth [7]
Nc1ccc2c(c1)/C(=N/O)c1cc([N+](=O)[O-])ccc1-2,50.8%,50.9%,13.1%,81.8%,47.3%,103%,64.8%
Cc1cc(Cl)ccc1Nc1nc(C(F)(F)F)ccc1C(=O)NCC(=O)N/N=C/c1c(Cl)cccc1Cl,85.5%,79.6%,80.3%,56.2%,57.7%,92.9%,50.4%
COc1cccc(CCC2C(=O)CCCC2=O)c1,109%,119%,112%,108%,114%,115%,106%
O=C(CCc1nnc(Cn2cncn2)o1)c1nc2ccccc2[nH]1,112%,103%,113%,91%,111%,112%,114%
S=C(c1ccccc1)N1CCN(c2cccc(Cl)c2)CC1,105%,81.5%,98.5%,109%,106%,105%,92.5%
OC(c1cc(C(F)(F)F)nc2c(C(F)(F)F)cccc12)C1CCCCN1 (stereo not drawn),67.6%,61.5%,72.9%,21.8%,44.7%,20.1%,32.7%
N#Cc1c(N2CCOCC2)nc2sc3cc(Cl)ccc3n2c1=N,129%,114%,98.3%,74.7%,103%,122%,82.3%
COc1ccc2nc3cc(Cl)ccc3c(N3CCN(c4ccnc(Nc5ccc(F)cc5)n4)CC3)c2c1,88.3%,74.5%,89.2%,48.8%,41.4%,79.5%,79.1%
O=C(COC(=O)[C@H](C[Se][Se]C[C@H](NC(=O)c1ccc(Br)cc1F)C(=O)OCC(=O)c1ccc(F)cc1)NC(=O)c1ccc(Br)cc1F)c1ccc(F)cc1,-93% (active),-42.1% (active),-95% (active),-58.4% (active),-72.4% (active),-68.9% (active),-99.1% (active)
O=C(/C=C/c1ccccc1)CC(c1ccccc1)N1CCOCC1 (stereo not drawn),-79.4% (active),11.8%,-16.7% (active),11.1%,-97% (active),20.8%,-81% (active)
COc1ccc(-c2oc3cc(O)c(OC)c(O)c3c(=O)c2OC)cc1O,-4.89% (active),-45.9% (active),19.2%,19%,2.2% (active),90.1%,2.13% (active)
CCOc1cc(-c2ccc[nH]2)[nH]c1/C=C1\N=C(C)C(C(=O)OC)=C1C,-43.3% (active),-70.8% (active),-72.9% (active),-91.3% (active),-60.2% (active),-87% (active),-85.3% (active)
O=C(C(=O)N1CCOCC1)c1ccc(OC2OC(CO)C(O)C(O)C2O)cc1 (stereo not drawn),108%,108%,105%,95.2%,105%,127%,112%
CCCn1cnc2c1c(=O)n(CCCCC(C)=O)c(=O)n2C,103%,117%,97.7%,92.6%,96.8%,100%,114%
COc1ccc2c(c1)nc(N)c1c3ccccc3cn21,88.4%,2.56% (active),56.8%,44.8%,59.1%,103%,63%
Cc1c(C(N)=O)sc2nc(SCC(=O)Nc3ccc(Cl)cc3)n(-c3ccccc3)c(=O)c12,69.1%,112%,128%,104%,103%,109%,118%
Cn1cc(-c2nc(-c3c[nH]c4ncccc34)cs2)c2cccnc21,64.7%,5.79% (active),60.4%,59%,41.7%,76.1%,52.1%
O=C(CCc1nnc2sc(Cc3ccccc3Cl)nn12)c1nc2ccccc2[nH]1,96.7%,101%,98.8%,71.6%,85.1%,102%,95.8%
COC(=O)CCC1=C(CC(=O)OC)C(C)=N/C1=C\c1[nH]c(-c2ccc[nH]2)cc1OC,52.3%,17.3%,21.5%,3.83% (active),9.33% (active),33.7%,28.1%
Cn1cc(-c2csc(-c3cn(C)c4ncccc34)n2)c2cc(F)cnc21,85.7%,8.5% (active),61.7%,58%,72.5%,77.3%,60.7%
COc1ccc(OC)c(/C=C/c2nc(=S)n(-c3ccc(Cl)cc3)[nH]2)c1,67.2%,-10.3% (active),50.4%,32%,29.6%,45.6%,40.9%
O=C(Nc1ccc(OCc2nnc(-c3ccccc3)o2)c(F)c1)Nc1ccc(Cl)c(C(F)(F)F)c1,68.3%,27.5%,17.6%,8.14% (active),9.64% (active),14.4%,1.65% (active)
Cc1cc(C(=O)O)c(C)cc1C(=O)O,103%,113%,114%,96%,105%,95.1%,113%
CCC1=C(c2ccc(OC)cc2)C(C)(C)Oc2c1ccc(O)c2CN1CCCC1,40.9%,2.88% (active),3.45% (active),-73.1% (active),-21.4% (active),-89.7% (active),-9.53% (active)
